Results filed as inconclusive are left out. Unless noted, the call rests on the fitted dose curve; in most records, active means well fitted curve in either direction with a large enough effect (not every such curve was filed as active); inconclusive means small, poorly fitted or top-dose-only effect, or another doubt; inactive means flat fitted curve, though single readings scatter.
Experiments:
[1] = AP1 Signaling Pathway (AID 357); conditions: ME-180 AP-1-bla reporter, EGF-induced, beta-lactamase ratio, 5 h; at 17.2 µM (top of the series) unless noted; further: on the % scale 0 is the no-effect control and ±100 the full control effect
Procedure, shortened: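 AP-1-bla ME-180 cells with beta-lactamase reporter under AP-1 response element, stimulated with EC50 EGF; compounds titrated, 5 hours at 37 degrees Celsius. CCF4 read at 460/530 nm ratio; positive and negative modulators judged by AC50.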

[2] = NFAT Signaling Pathway (AID 444); conditions: Jurkat NFAT-bla M1, carbachol, beta-lactamase ratio, 5 h; at 17.2 µM (top of the series) unless noted;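 further: carbachol stimulus at about its EC50 of 1 µM final; on the % scale 0 is the no-effect control and ±100 the full control effect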
Procedure, shortened: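 Jurkat cells carrying an NFAT-driven β-lactamase reporter and co-transfected muscarinic M1 receptor were treated with compound plus carbachol (1 uM final, an EC50 level) for 5 h at 37 °C. CCF4 loading followed for 1 h at RT; 460/530 nm ratio gave %activity.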

[3] = Stat Signaling Pathway (AID 446); conditions: ME-180 SIE beta-lactamase reporter, IL-6 stimulated, 5 h; at 17.2 µM (top of the series) unless noted;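 further: ME-180 cervical cancer cells given 40 pM IL-6 alongside compound; SIE-controlled beta-lactamase reporter measured as 460/530 nm FRET emission ratio; on the % scale 0 is the no-effect control and ±100 the full control effect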
Procedure, shortened: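 ME-180 cells carrying a SIE-driven beta-lactamase reporter are stimulated with 40 pM IL-6 for 5 h at 37C in the presence of compound. The 460/530 nm FRET substrate ratio is read after 2.5 h at RT. Data are normalised to 300 pM IL-6 and to 125 nM JAK inhibitor controls.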

[4] = biological target: Glucocorticoid receptor (Homo sapiens) (UniProt P04150); assay: GR-GFP Redistribution (AID 450;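 active means compounds whose dose series gives a full or clear partial fitted curve of increased nuclear translocation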; further: potency means the concentration at half of the fitted maximal effect)
Sequence of Glucocorticoid receptor (Homo sapiens) (P04150 whole entry, looked up): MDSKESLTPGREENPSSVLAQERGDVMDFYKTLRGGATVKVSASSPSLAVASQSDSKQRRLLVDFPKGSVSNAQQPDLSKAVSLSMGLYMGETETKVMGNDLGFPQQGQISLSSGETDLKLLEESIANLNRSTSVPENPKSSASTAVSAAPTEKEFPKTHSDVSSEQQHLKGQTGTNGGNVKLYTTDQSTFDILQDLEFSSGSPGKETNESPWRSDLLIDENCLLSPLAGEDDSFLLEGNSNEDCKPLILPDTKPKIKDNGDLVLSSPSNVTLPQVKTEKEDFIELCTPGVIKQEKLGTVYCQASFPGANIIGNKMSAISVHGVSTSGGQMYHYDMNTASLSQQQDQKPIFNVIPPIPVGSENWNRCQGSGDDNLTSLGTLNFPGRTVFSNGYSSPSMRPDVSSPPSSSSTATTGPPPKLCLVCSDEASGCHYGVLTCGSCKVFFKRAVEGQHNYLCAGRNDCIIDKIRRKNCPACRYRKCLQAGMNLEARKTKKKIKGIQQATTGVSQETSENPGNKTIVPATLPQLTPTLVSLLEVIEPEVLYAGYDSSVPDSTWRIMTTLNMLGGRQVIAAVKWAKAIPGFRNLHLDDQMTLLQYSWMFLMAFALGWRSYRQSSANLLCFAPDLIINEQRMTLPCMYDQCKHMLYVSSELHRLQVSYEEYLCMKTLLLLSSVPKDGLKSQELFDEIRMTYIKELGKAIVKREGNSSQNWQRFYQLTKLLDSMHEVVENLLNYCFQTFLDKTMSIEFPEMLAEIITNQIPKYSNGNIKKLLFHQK

CCOC(=O)CC(=O)CSc1[nH]c(=O)cc(C)c1C#N
inactive: activity change, negative = inhibition [1] 8.86% | activity change, negative = inhibition [2] 2.85% | activity, negative = inhibition [3] 13.5% | Potency [4] > 20.6 µM

CCC(=O)Nc1nc2ccccc2n1CCN(C)C
inactive: activity change, negative = inhibition [1] 3.29% | activity change, negative = inhibition [2] -7.56% | activity, negative = inhibition [3] 10.7% | Potency [4] > 20.6 µM

Cn1c(=NCC(O)COc2ccccc2)sc2ccccc21 (centres undefined)
inactive: activity change, negative = inhibition [1] -7.25% | activity change, negative = inhibition [2] -13.4% | activity, negative = inhibition [3] 8.49% | Potency [4] > 20.6 µM

CCn1nc(NC(=O)c2ccco2)c2cc3ccccc3nc21
inactive: activity change, negative = inhibition [1] -5.14% | activity change, negative = inhibition [2] 5.58% | activity, negative = inhibition [3] -7.47% | Potency [4] > 20.6 µM

N#Cc1c(N)nc(SCC(=O)NCCc2ccccc2)c(C#N)c1-c1cccs1
inactive: activity change, negative = inhibition [1] 0.711% | activity change, negative = inhibition [2] 15.3% | activity, negative = inhibition [3] 5.35% | Potency [4] > 20.6 µM

Oc1ccccc1-c1nc(NCCN2CCOCC2)c2ccccc2n1
inactive: activity change, negative = inhibition [1] -13.2% | activity change, negative = inhibition [2] 25.8% | activity, negative = inhibition [3] -12.5% | Potency [4] > 20.6 µM

O=c1c(-c2ccc(Cl)cc2)[n+]([O-])c2ccccc2n1O
inactive: activity change, negative = inhibition [1] -1.42% | activity change, negative = inhibition [2] -15.3% | activity, negative = inhibition [3] -2.31% | Potency [4] > 20.6 µM

COc1ccc2c(c1)[nH]c1c(=O)n(CC3CCCO3)cnc12 (centres undefined)
inactive: activity change, negative = inhibition [1] -4.81% | activity change, negative = inhibition [2] 16.4% | activity, negative = inhibition [3] 2.17% | Potency [4] > 20.6 µM

COC(=O)c1sc(NC(=O)C(C)C)c(C(=O)OC)c1C
inactive: activity change, negative = inhibition [1] -5.18% | activity change, negative = inhibition [2] -9.07% | activity, negative = inhibition [3] 1.94% | Potency [4] > 20.6 µM

COCCCn1c2nc3ccccc3nc2c2c(=O)n(CC3CCCO3)cnc21 (centres undefined)
inactive: activity change, negative = inhibition [1] 0.107% | activity change, negative = inhibition [2] -12.4% | activity, negative = inhibition [3] -0.209% | Potency [4] > 20.6 µM

CCCCCC(=O)N1CC2(CC)CN(C(=O)CCCCC)CC(CC)(C1)C2=O
inactive: activity change, negative = inhibition [1] -3.04% | activity change, negative = inhibition [2] -17.5% | activity, negative = inhibition [3] 4.63% | Potency [4] > 20.6 µM

CC(C)CCOc1ccc(Cl)cc1CN1CCOCC1
inactive: activity change, negative = inhibition [1] 26.6% | activity change, negative = inhibition [2] 5.23% | activity, negative = inhibition [3] 9.43% | Potency [4] > 20.6 µM

c1nc(NC2CCCCC2)c2[nH]cnc2n1
inactive: activity change, negative = inhibition [1] -4.39% | activity change, negative = inhibition [2] 2.42% | activity, negative = inhibition [3] -29.4% | Potency [4] > 20.6 µM

CCC(CC)n1[nH]c(=O)cc1N
inactive: activity change, negative = inhibition [1] -9.54% | activity change, negative = inhibition [2] 14.2% | activity, negative = inhibition [3] 2.51% | Potency [4] > 20.6 µM

COc1ccc(Cn2c(O)cc(=O)[nH]c2=O)cc1
inactive: activity change, negative = inhibition [1] 27.1% | activity change, negative = inhibition [2] -0.64% | activity, negative = inhibition [3] -3.75% | Potency [4] > 20.6 µM

O=C(O)C(O)c1ccco1 (centres undefined)
inactive: activity change, negative = inhibition [1] -5.38% | activity change, negative = inhibition [2] -2.98% | activity, negative = inhibition [3] 1.78% | Potency [4] > 20.6 µM

Cc1c(O)c(CN2CCCC(C)C2)cc2c3c(c(=O)oc12)CCC3 (centres undefined)
inactive: activity change, negative = inhibition [1] 13.2% | activity change, negative = inhibition [2] -10.5% | activity, negative = inhibition [3] 6.92% | Potency [4] > 20.6 µM

O=C1C(=O)N(Cc2cccnc2)C(c2ccccn2)/C1=C(/O)c1ccc(Br)cc1 (centres undefined)
inactive: activity change, negative = inhibition [1] -19.9% | activity change, negative = inhibition [2] 15.2% | activity, negative = inhibition [3] -10.5% | Potency [4] > 20.6 µM

COc1ccccc1C1/C(=C(/O)c2cnn(-c3ccccc3)c2C)C(=O)C(=O)N1CCN(C)C (centres undefined)
inactive: activity change, negative = inhibition [1] -7.05% | activity change, negative = inhibition [2] 1.4% | activity, negative = inhibition [3] 2.75% | Potency [4] > 20.6 µM

O=C(O)c1c[nH]c2ccc(S(=O)(=O)N3CCOCC3)cc12
inactive: activity change, negative = inhibition [1] 13.4% | activity change, negative = inhibition [2] -7.03% | activity, negative = inhibition [3] 6.65% | Potency [4] > 20.6 µM

C[N+](C)(C)CCOP(=O)([O-])OC[C@H](O)CO
inactive: activity change, negative = inhibition [1] 9.55% | activity change, negative = inhibition [2] 0.0397% | activity, negative = inhibition [3] -1.98% | Potency [4] > 20.6 µM

CCOC(=O)CNC(=O)CNC(=O)c1ccc(OCC(C)C)cc1
inactive: activity change, negative = inhibition [1] -5.66% | activity change, negative = inhibition [2] 8.09% | activity, negative = inhibition [3] -1.49% | Potency [4] > 20.6 µM

Cc1cc(C)n(CC(=O)c2ccccc2)c(=O)c1C#N
inactive: activity change, negative = inhibition [1] 17.1% | activity change, negative = inhibition [2] -3.95% | activity, negative = inhibition [3] -3.77% | Potency [4] > 20.6 µM

CCOC(=O)COc1ccc(Oc2nc(C)cc(OC)n2)nn1
inactive: activity change, negative = inhibition [1] 13.9% | activity change, negative = inhibition [2] 12.6% | activity, negative = inhibition [3] -0.709% | Potency [4] > 20.6 µM

CCOC(=O)c1c(CN2CCN(C)CC2)n(C)c2cc(Br)c(OC)cc12
inactive: activity change, negative = inhibition [1] 5.82% | activity change, negative = inhibition [2] 20.5% | activity, negative = inhibition [3] -13% | Potency [4] > 20.6 µM

COc1cc(C(=O)NCC(=O)n2nc(C)cc2C)cc(OC)c1OC
inactive: activity change, negative = inhibition [1] 0.479% | activity change, negative = inhibition [2] -4.87% | activity, negative = inhibition [3] 0.715% | Potency [4] > 20.6 µM

Reference: PubChem BioAssay (NCATS)
